Screening results from PubChem BioAssay.
SMARCA2 activ = increases SMARCA2 function in MMTV reporter cells | activation, % at 9.1 µM | MG213 cells, MMTV-luciferase reporter, dexamethasone, overnight | actives 1% (n = 370,000); in the data active = activation above about 7.8%;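 note: 0% = vehicle wells and 100% = reference activator wells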
DYRK1A inh = blocks rat Dyrk1A kinase activity. Q63470. ADP-Glo luminescence, NFATc1 peptide. AID 504441. inhibition, % at 12.5 µM. actives 0.43% (n = 310,000); in the data active = inhibition above about 50%;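 note: plate controls were vehicle with enzyme for no effect and no enzyme for full effect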
dFosB activator = activators of mouse delta FosB homodimer. P13346. actives 0.99% (n = 340,000). activation, % at 25 µM. purified delta FosB, TAMRA-CDK5 oligo fluorescence polarization; percent of positive-control signal above neutral wells. AID 493131;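 active = mean activation above about 17%, with every replicate also reaching it, limit read from the data, passing the limit was not always enough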
CDK5 p35 inh = blocks human CDK5/p35 kinase activity; actives 0.01% (n = 330,000); AID 488839; inhibition, % at 10 µM; Recombinant CDK5/p35, ADP-Glo luminescence, 60 min; Q00535+Q15078;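 active = highest replicate inhibition of at least 50% and at least 75% of replicates reaching 50%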;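 note: plate controls were DMSO neutral control for no effect and GW8510 at 10 µM for full effect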
Target sequence (Q00535 whole entry, looked up): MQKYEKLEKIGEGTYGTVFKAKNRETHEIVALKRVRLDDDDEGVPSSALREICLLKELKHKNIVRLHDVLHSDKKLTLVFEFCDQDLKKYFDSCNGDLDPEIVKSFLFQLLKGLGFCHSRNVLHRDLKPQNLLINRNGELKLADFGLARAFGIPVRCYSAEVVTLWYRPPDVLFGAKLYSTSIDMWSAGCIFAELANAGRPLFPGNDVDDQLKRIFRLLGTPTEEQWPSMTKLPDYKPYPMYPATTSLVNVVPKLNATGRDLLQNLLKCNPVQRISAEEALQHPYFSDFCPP
Target sequence (Q15078 whole entry, looked up): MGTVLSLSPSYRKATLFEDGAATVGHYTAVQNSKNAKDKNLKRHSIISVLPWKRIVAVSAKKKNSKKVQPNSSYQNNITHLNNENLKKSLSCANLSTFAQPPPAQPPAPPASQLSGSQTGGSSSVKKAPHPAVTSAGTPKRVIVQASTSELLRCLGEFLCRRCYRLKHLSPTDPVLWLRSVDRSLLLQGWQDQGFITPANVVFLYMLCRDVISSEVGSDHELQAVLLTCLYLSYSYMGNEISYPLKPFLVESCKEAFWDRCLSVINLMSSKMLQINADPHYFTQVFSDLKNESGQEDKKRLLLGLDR
Rtt109 HAT inh = C. albicans Rtt109 histone acetyltransferase inhibition | Q5AAJ8 | inhibition, % at 34.9 µM | purified Rtt109/Vps75, ThioGlo CoA-SH fluorescence, 4 h | AID 540336 | actives 0.16% (n = 330,000);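 active = inhibition of at least 50% in every replicate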
esBAF inh = inhibitors of esBAF chromatin remodeling in mouse ES cells. Bmi1-luciferase knock-in reporter, 24 h; 100% = twice the neutral-well signal. reporter increase, % at 12.5 µM. actives 2% (n = 350,000); in the data active = activation above about 40%;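 note: 0% = median of the plate's neutral control wells and 100% = double that signal; a rise in the Bmi1 reporter signal indicates esBAF inhibition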
Active calls of the source: *; ? = inconclusive; . = no result given. The list is not random: actives were taken first. Their share in the collection is about 3.2%.

SMILES	SMARCA2 activ	DYRK1A inh	dFosB activator	CDK5 p35 inh	Rtt109 HAT inh	esBAF inh
CCN1CCC(O)(/C=C/c2ccc(C(C)C)cc2)C(C(=O)/C=C/c2ccc(C(C)C)cc2)C1 (stereo unspecified)	-3.5	.	53.9*	-0.2	-5.2	.
O=C(/C(=C/c1ccc(Cl)cc1)c1nc2ccccc2[nH]1)c1cccs1	.	7.8	-7.9	-0.5	-8.9	76.4*
Cc1ccc2c(C)c(C(=O)N(C)C(C)c3ccon3)oc2c1C (stereo unspecified)	5.3	0.3	-11.6	-1.7	7.0	51.3*
Cc1ccc(-n2nnnc2SCC(=O)Nc2ccc3c(c2)OCCO3)cc1C	-3.9	5.0	-2.1	0.5	-5.4	-4.1
CCC(=O)Nc1ccc2c(c1)OC[C@@H](C)N(C(=O)c1ccc(F)cc1)C[C@H](C)[C@@H](OC)CN(C)C2=O	.	.	.	.	.	-0.2
CC(=O)Nc1nnc(CCS(=O)(=O)c2ccc(C)c(C)c2)s1	-4.7	23.1	-4.0	1.9	58.8*	-0.5
Cc1ccc(NC(=O)c2nnn(-c3cc(C)cc(C)c3)c2N)cc1	1.8	-3.7	-13.9	-0.1	-6.8	48.5*
CC1(C)NC(=O)N(CC(=O)OCc2cc(=O)n3cc(Br)ccc3n2)C1=O	-1.1	.	1.3	-2.6	-3.5	.
O=C(OCc1ccccc1)N1CCC2CC1c1ccc(N3CCOCC3)cc12 (stereo unspecified)	-1.0	.	.	.	.	46.5*
C[C@@H]1CCCCO[C@H](CN(C)C(=O)c2ccccc2)[C@@H](C)CN([C@H](C)CO)C(=O)c2cc(NC(=O)Nc3ccccc3)ccc2O1	.	.	.	.	.	-3.6
O=C(C[C@@H]1CC[C@H]2[C@@H](COC[C@H](O)CN2C(=O)Nc2ccc(F)cc2)O1)NCCc1ccncc1	.	.	.	.	.	2.4
C[C@H]1CN([C@@H](C)CO)C(=O)c2cc(NS(C)(=O)=O)ccc2O[C@H]1CN(C)CC1CCCCC1	.	.	.	.	.	-3.9
Cc1cccc(OCCCn2c(=O)oc3ccccc32)c1	-3.0	11.5	-6.0	-0.3	-7.5	48.3*
CN1CCN(C(=O)C[C@@H]2CC[C@@H]3[C@H](COC[C@@H](O)CN3C(=O)Nc3cc(Cl)cc(Cl)c3)O2)CC1	.	.	.	.	.	-2.7
CC(=O)Nc1cccc(NC(=O)CSc2ncc(C(=O)Nc3ccc(F)cc3)c(=O)n2C)c1	-1.4	2.2	5.6	1.0	1.6	6.2
CCOc1ccc(N=C2NC(=O)S/C2=C\c2ccc(N(C)C)cc2)cc1	3.6	2.9	-7.7	-1.0	-9.4	50.4*
O=C(C[C@@H]1C[C@H]2c3cc(NC(=O)c4ccc5c(c4)OCO5)ccc3O[C@H]2[C@H](CO)O1)NC1CCCCC1	.	.	.	.	.	-10.0
O=[N+]([O-])c1ccccc1N/N=C\c1ccccc1Cl	2.9	-1.5	-2.7	0.3	-5.8	62.3*
CC(=O)OCCNc1cc(Sc2nc3ccccc3[nH]2)c2nonc2c1[N+](=O)[O-]	-10.8	0.2	-3.0	0.3	70.2*	-5.8
CNc1cnc(-c2ccsc2)cn1	1.3	.	.	.	.	?
C[C@H]1CN([C@@H](C)CO)C(=O)Cc2cc(NC(=O)C3CC3)ccc2O[C@@H]1CN(C)CC1CC1	.	.	.	.	.	5.3
COc1ccccc1NC(=O)N1C[C@@H]2[C@H](c3ccccc31)[C@H](CO)N2C(=O)C1CCCC1	.	.	.	.	.	1.8
CC(=O)Oc1cc2cccc(OC(C)=O)c(=O)c2c(OC(C)=O)c1OC(C)=O	.	63.8*	-4.6	-0.5	?	-18.7
CCOc1ccc(NC(=O)N2CCc3ccccc3C2)cc1	1.7	-0.4	-1.4	0.2	-5.8	?
O=C(CSc1nnc(-c2ccncc2)o1)Nc1cccc(F)c1	-0.4	-3.3	-3.7	1.6	-1.6	56.2*
SMILES	SMARCA2 activ	DYRK1A inh	dFosB activator	CDK5 p35 inh	Rtt109 HAT inh	esBAF inh
CCS(=O)(=O)N1Cc2ccccc2CC1C(=O)N(C)CC(=O)Nc1cccc(F)c1 (stereo unspecified)	0.9	14.3	-8.0	0.5	-4.5	46.6*
O=C(Nc1ccc(C(F)(F)F)cc1)c1ccccc1Br	3.6	-2.5	-4.0	-1.4	-20.0	54.7*
NCC[C@@H]1CC[C@@H](NC(=O)c2ccccc2F)[C@H](CO)O1	.	.	.	.	.	-2.3
Cc1c(C=O)c2cc(OCc3ccccc3)ccc2n1C	-0.1	.	1.1	0.9	27.0	70.5*
Clc1ccc2c(N/N=C/c3ccc(Br)cc3)ccnc2c1	0.1	0.7	33.9*	1.6	1.4	8.7
Cc1cccc(OCC(=O)Nc2sc3c(c2C#N)CCC3)c1	-0.9	-5.5	-1.3	0.8	-6.4	84.3*
C/C(=N\NC(=O)c1ccccc1C)c1ccc(NC(=O)c2cccs2)cc1	6.8	0.8	-3.8	2.5	30.8	53.2*
N#C/C(=C\c1ccc(F)cc1)c1nc(-c2ccco2)cs1	-0.4	-9.3	-7.2	0.6	3.1	79.1*
CCc1ccc(NC(=O)Cn2c(=O)n(CCCC(=O)NCc3ccco3)c(=O)c3ccccc32)cc1	-0.7	-1.2	5.8	-0.3	-8.1	.
CC(=O)c1cccc(S(=O)(=O)Nc2cccc(S(=O)(=O)NC3=NCCC3)c2)c1	10.2*	-1.2	2.8	1.6	13.7	.
COC(=O)C1C(=O)c2c([nH]c(C(=O)OCC3CCCO3)c2C)CC1C (stereo unspecified)	2.5	-6.3	2.2	1.2	-10.5	55.4*
COc1ccc(CN(CCN(C)C)c2ccccn2)cc1	-0.7	7.8	0.4	0.4	-6.9	-0.6
CCN1CCc2c(sc(NC(=O)Nc3ccc(Cl)c(Cl)c3)c2C(N)=O)C1	-2.6	-3.5	56.4*	0.4	7.6	7.6
O/C(=C\c1nc2ccccc2[nH]1)c1cccs1	2.2	-4.5	-4.3	0.2	0.5	41.7*
COc1ccc(-c2nc3c4ccccc4ccn3c2CN2CCOCC2)cc1OC	-1.2	17.6	0.9	-1.2	19.8	57.0*
Cc1cc2nc(/C=C/c3nc4cc(C)c(C)cc4[nH]3)[nH]c2cc1C	4.9	-2.7	-8.8	1.1	1.6	5.7
O=C(NCc1ccccn1)[C@@H]1[C@@H](CO)[C@@H]2Cn3c(cccc3=O)[C@H]1N2CC1CCCCC1	.	.	.	.	.	-1.1
O=C(c1ccccc1F)N1CC[C@@H]2[C@@H](CO)Nc3ccc(C#Cc4ccc(F)cc4)cc3[C@@H]21	.	.	.	.	.	-1.4
NC(=O)NC[C@@H]1CC[C@@H](Cc2ccc(-c3ccccc3)cc2)O1	.	-2.8	-1.8	2.7	6.1	69.0*
Cc1ccc(-n2c(C)nc3oc4ccccc4c(=O)c3c2=O)cc1	2.7	2.3	-13.2	0.8	-2.7	55.8*
CO[C@H]1CN(C)C(=O)c2cc(NS(C)(=O)=O)ccc2OC[C@H](C)N(CC2CC2)C[C@H]1C	.	.	.	.	.	1.1
CCCCCCn1ccc(=N)cc1	-3.9	10.5	0.5	-0.8	-5.1	.
